Screens (PubChem)
Gal4-VP16 FLuc: Gal4-VP16 reporter inhibition counter-screen; 310,000 tested, 3.5% active; Potency, µM (highest dose often 53.6 µM), inactives show top-dose activity, negative = inhibition, hits mostly inhibitors; Drosophila S2 Gal4-VP16 UAS-luciferase, luminescence, 20 h;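 further: Gal4-VP16 expression switched on by copper sulfate through the metallothionein promoter; nearly all actives have a fitted effect of over 50% in size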
RORg inh: blocks mouse ROR gamma transcriptional activity; Potency, µM (highest dose often 53.6 µM), without a hit: at the top dose activity change, negative = inhibition, most hits filed as inhibitors; 310,000 tested, 5.4% active; Drosophila S2 Gal4-RORgamma UAS-luciferase reporter, 20 h; further: nearly all actives have a fitted effect of over 60% in size
Target sequence (P51450 whole entry, looked up, the tested form may be a part): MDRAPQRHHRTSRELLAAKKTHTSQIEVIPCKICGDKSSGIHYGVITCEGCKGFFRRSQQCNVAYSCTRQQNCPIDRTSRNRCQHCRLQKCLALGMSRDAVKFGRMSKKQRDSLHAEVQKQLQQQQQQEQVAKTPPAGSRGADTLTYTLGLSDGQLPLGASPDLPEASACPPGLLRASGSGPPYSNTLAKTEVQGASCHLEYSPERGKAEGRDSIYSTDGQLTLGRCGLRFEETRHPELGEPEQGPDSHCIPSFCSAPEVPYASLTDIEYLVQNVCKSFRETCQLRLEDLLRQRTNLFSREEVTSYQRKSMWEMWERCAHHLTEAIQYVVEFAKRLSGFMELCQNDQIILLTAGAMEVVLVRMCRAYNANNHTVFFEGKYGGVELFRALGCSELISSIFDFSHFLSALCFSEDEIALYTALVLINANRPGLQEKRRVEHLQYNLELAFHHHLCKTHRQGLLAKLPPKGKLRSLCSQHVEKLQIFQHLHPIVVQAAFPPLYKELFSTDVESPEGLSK
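Compounds are pin-transferred onto Drosophila Schneider cells expressing a copper-inducible Gal4–ROR gamma transactivation domain fusion. After 1 hr, copper sulfate is added to 700 uM final; luciferase is read 20 hr later.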
Luc counter: Kinase-Glo luciferase inhibition (counter-screen); Q27757; Potency, µM (doses to about 38.3 µM), for the others: at the top dose activity change, negative = inhibition, most hits filed as inhibitors; AID 1379; Kinase-Glo luciferase, ATP luminescence, 8 min; 200,000 tested, 0.28% active; further: nearly all actives have a fitted effect of over 60% in size
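Compound is pinned into ATP-containing buffer (10 uM ATP, imidazole pH 7.2, 7 mM MgCl2). Kinase-Glo luciferase reagent is then added. Light output is recorded following an 8-min room-temperature incubation.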
* hit, by the source's call; ? = inconclusive; . = no result shown; [ ] = dose if it differs, or a comment. The list is not random: actives were taken first. Their share in the collection is about 6.2%. The call rests on the fitted dose curve; in most records, active means well fitted curve in the direction sought with a large enough effect; inconclusive means small, poorly fitted or top-dose-only effect, or another doubt; inactive means no such curve, though single readings can be large; an effect the other way counts as inactive or inconclusive. On the % scale 0 is the no-effect control and ±100 the full control effect; potency means the concentration at half of the fitted maximal effect.

SMILES	Gal4-VP16 FLuc	RORg inh	Luc counter
CCOC(=O)C1=C(C)NC(=O)C(C#N)C1c1ccncc1 (stereo not given)	1%	-11%	14%
C1=C(c2ccc(-c3ccccc3)cc2)Nc2ncnn2C1c1ccco1 (stereo not given)	?	11µM*	-7%
N/C(Cc1cccc2ccccc12)=N\OC(=O)c1ccccc1F	0%	6%	.
COc1ccc(-n2c(O)c(C=NCc3ccccn3)c3ccccc3c2=O)c(OC)c1	0%	-34%	.
Cc1ccc(-n2c(O)c(C=NCc3ccccn3)c3ccccc3c2=O)cc1C	22µM*	10µM*	-1%
Cc1ccc(C(C)C)c(OC/C(O)=C(\C#N)c2nc3ccccc3[nH]2)c1	?	2.2µM*	.
Nc1ccc2nc(SCc3cccc(F)c3)sc2c1	-14%	8%	0%
COc1ccc(N(CC(=O)N2CCN(c3ccc(Cl)cc3)CC2)S(=O)(=O)c2c(C)n[nH]c2C)cc1	-26%	?	0%
O=C(CC1SC(=O)N(Cc2ccccc2Cl)C1=O)Nc1nccs1 (stereo not given)	-18%	45%	.
COc1ccc(/C=N/n2c(-c3cc(C)[nH]n3)n[nH]c2=S)cc1OC	-1%	-4%	.
CC(C)(C)OC(=O)N1CCC(C(=O)N[C@H](Cc2ccccc2)C(=O)O)CC1	1%	44%	2%
Cc1cnc(C(=O)Oc2ccc(-c3ccccc3)cc2)cn1	-11%	20%	.
Clc1ccc(/C=N\Nc2ccccc2)cc1	18%	1%	.
COc1ccc(Cl)cc1S(=O)(=O)N1CCN(C(=O)COc2ccccc2)CC1	0%	2%	2%
Cc1ccc(S(=O)(=O)N2CCC(=O)N(C(COCc3ccc(C(F)(F)F)cc3)Cc3ccccc3)CC2)cc1 (stereo not given)	2%	22%	3%
O=C(NCCc1ccc2c(c1)OCCO2)c1ccc([N+](=O)[O-])cc1Cl	1%	13%	-2%
COc1ccc(NC(=O)Nc2cccc3ccccc23)cc1S(N)(=O)=O	11%	20%	.
CCCC(=O)Nc1ccc(C(=O)NNC(=S)NC(=O)c2cccs2)cc1	-22%	10µM*	0%
Cc1ccc(CNC(=O)c2cc(S(=O)(=O)N3CCOCC3)cn2C)cc1	-4%	?	.
O=C(O)c1ccc(N/N=C/c2cn(Cc3ccccc3F)c3ccccc23)cc1	-19%	16%	.
O=C(NC(=S)Nc1cccc2ncccc12)c1cccs1	-18%	8.9µM*	2%
O=C(CCl)Nc1ccc(N2CCCCCC2)cc1	?	?	-6%
O=C(NCCN1CCOCC1)c1ccc(Cc2nc3ccccc3[nH]2)cc1	.	.	-5%
COc1ccc(-n2cccc2/C=C/[N+](=O)[O-])cc1	?	10µM*	-1%
CC(C)NC(=O)C1(O)c2ccccc2NC(=O)N1c1ccc(Cl)c(Cl)c1 (stereo not given)	4%	2%	0%
SMILES	Gal4-VP16 FLuc	RORg inh	Luc counter
COc1ccc(OC)c(NC(=O)c2cc3ccccc3o2)c1	4%	28%	0%
O=C(CCCn1c(=S)[nH]c2ccccc2c1=O)NC1CCCC1	-8%	?	-5%
COc1ccc(C(=O)NN)cc1	-11%	?	.
Cc1cccc(Cc2cnc(NC(=O)C3=NCCN3)s2)c1	7.9µM*	3.5µM*	-1%
Cn1c(=O)c(CCc2ccccc2)nc2cnc(N3CCOCC3)nc21	6%	?	.
N#Cc1c(N2CCCC2)nc(N)c2c(N)nc(N3CCCC3)cc12	-6%	8.9µM*	1%
Nc1nc(NCCCN2CCOCC2)nc(Nc2cccc(Cl)c2)c1[N+](=O)[O-]	-21%	-6%	.
COC(=O)[C@H](COC(C)(C)C)NC(=O)O[C@@H]1Cc2cc(Br)ccc2O[C@H]1c1cccc(OC)c1	-5%	27%	-1%
Cc1ccccc1C(=O)N1CCN(c2ccc(NC(=S)NC(=O)c3ccco3)cc2)CC1	?	16µM*	.
O=C1C=C(N2CCCCC2)C2(CCCCC2)O1	11%	-10%	-5%
O=C(Nc1ccc(-c2cscn2)cc1)C1CCCN(Cc2ccccc2)C1 (stereo not given)	-21%	1.8µM*	.
C(=N\Nc1ncnc2sc3c(c12)CCC3)/c1ccncc1	20µM*	10µM*	3%
COc1ccc(-c2cc3ncc(-c4ccccc4)c(N)n3n2)cc1	7.9µM*	?	11µM*
CCc1ccc2nc(Nc3nc(COC)cc(=O)[nH]3)nc(C)c2c1	-11%	-23%	-5%
COC(=O)COc1ccc(/C=C2\SC(=O)N(CC(=O)Nc3ccccc3F)C2=O)cc1	20%	-14%[1.91 µM]	.
COC(=O)N1CCC2(CC1)CN(c1ccccn1)C2	-1%	-7%	-5%
Cc1ccc(-c2cnc3cc(C)nn3c2)cc1	13µM*	11µM*	-27%
